From PubChem BioAssay (NCI)
Compounds without any hit were thinned out: in the full panel of roughly 79,000, 15% have a hit. A number with no mark means an inactive call. The source made the active and inactive calls. Rule as the data show it: active = growth inhibition above about 70%; inactive = the rest.

Test: NCI Yeast Anticancer Drug Screen. Data for the mgt1 strain (AID 153)
Conditions: S. cerevisiae mgt1 mutant growth inhibition, active compounds read high
Description: Growth inhibition of yeast strains with defined genetic alterations is measured as a screen for potential anti-cancer activity. Selected strains with alterations in DNA damage repair or cell cycle control were exposed to compounds and growth inhibition was measured relative to vehicle treated controls. The strain used in this assay is mgt1

Structure (SMILES) | growth inhibition (at 1.2 µM) [%] | growth inhibition (at 3.7 µM) [%] | growth inhibition (at 11.0 µM) [%] | growth inhibition (at 33.0 µM) | growth inhibition (at 100.0 µM)
O=C1NC(c2c(Cl)cccc2Cl)Nc2ccccc21 (stereo not given) | -14 | -9 | 5 | 63% | 96% (active)
Clc1c(Cl)c(Cl)c2n[nH]nc2c1Cl | -23 | -12 | -5 | 6% | 86% (active)
O=C(CCc1ccccc1)ON1C(=S)C(c2ccccc2)(c2ccccc2)N=C1Sc1ccccc1 | 44 | 50 | 51 | 54% | 56%
CCOC(=O)C1=C(C)NC(C)=C(C(=O)OCC)C1c1ccccc1Cl | 14 | 14 | 19 | 54% | 96% (active)
CCN(CC)CCNC(=O)c1nn(-c2ccc(Cl)cc2)c2c1CCc1cc(OC)ccc1-2 | 12 | 10 | 8 | 12% | 81% (active)
[Pt].c1ccc(P(CCP(c2ccccc2)c2ccccc2)CCP(c2ccccc2)c2ccccc2)cc1 | -5 | -18 | 2 | 92% (active) | 94% (active)
N#CC(=S)Nc1cccc(Cl)c1 | 2 | 15 | 24 | 42% | 76% (active)
O=[N+]([O-])c1cc(S(=O)(=O)Nc2ccccc2)ccc1Cl | 15 | 3 | 30 | 93% (active) | 99% (active)
